Results taken from the supplement of paper PMC12340641.
Over roughly 1,000 compounds, “relative growth recovery (pomalidomide 10 uM = 100%, DMSO = 0%)” has its median near -1.6; the highest 2% begin near 21. The full list was thinned out, with the highest values kept by preference.

Test system: HEK293FT dCK*-IKZF1
Test: relative growth recovery (pomalidomide 10 uM = 100%, DMSO = 0%); higher = more growth rescue (IKZF1 fusion degradation)
Details: compound concentration: 5 uM; AraC concentration: 0.3 uM; overnight pretreatment + 4 days AraC
Protocol: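 Growth recovery screen of the molecular-glue-like (Specs) library. HEK293FT cells expressing a dCK*-IKZF1 fusion (primary) or dCK* alone (counter) were pretreated overnight with compound at 5 uM, then given 0.3 uM AraC for 4 days. Hoechst nuclei were counted by imaging. Primary: normalised to pomalidomide (100%) and DMSO (0%), mean of 2 replicates. Counter: normalised to no-AraC (100%) and AraC+DMSO (0%), single replicate.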

Compared with `CCC(C)(C)C(=O)Nc1ccc(S(=O)(=O)Nc2ncccn2)cc1`, `O=C(Nc1ccc(S(=O)(=O)Nc2ncccn2)cc1)C(F)(F)F` is higher in relative growth recovery: -5.08% for the first, 12.6% for the second.

Compared with `Cc1ccnc(NS(=O)(=O)c2ccc(NS(=O)(=O)c3ccc(F)cc3)cc2)n1`, `Cc1ccc(S(=O)(=O)Nc2ccc(S(=O)(=O)Nc3ncccn3)cc2)cc1` is lower in relative growth recovery: -0.59% for the first, -3.26% for the second.

Compared with `Cc1nc(Nc2cccc(C3CCCN3C(=O)COc3ccc(F)cc3)n2)sc1C` (stereo not given), `Cc1csc(Nc2cccc(C3CCCN3C(=O)CCCc3ccc(F)cc3)n2)n1` (stereo not given) is lower in relative growth recovery: 14.4% for the first, 0.885% for the second.

Compared with `Cc1cc(C)nc(NS(=O)(=O)c2ccc(Nc3nc(-c4cccnc4)cs3)cc2)n1`, `Cc1cccc(C(=O)Nc2ccc(S(=O)(=O)Nc3nc(C)cc(C)n3)cc2)c1` is higher in relative growth recovery: -1.15% for the first, 4.85% for the second.

Compared with `COc1cc(NS(=O)(=O)c2ccc(NC(=O)COc3ccc(C)cc3)cc2)nc(OC)n1`, `Cc1ccc(OCC(=O)Nc2ccc(S(=O)(=O)Nc3nc(C)cc(C)n3)cc2)cc1` is lower in relative growth recovery: 1.75% for the first, -1.25% for the second.

First: O=C(CN1CCC(c2cccc(Nc3nccs3)n2)CC1)Nc1ccc(F)cc1
Second: O=C(c1cccc2ncccc12)N1CCOC(c2cccc(Nc3nccs3)n2)C1 (stereo not given)
The relative growth recovery of the first is higher: 9.19% for the first, -7.12% for the second.

First: COc1ccc(Cl)c2c1[nH]c1nc(SCC(=O)Nc3ccc(F)cc3)nnc12
Second: Cc1ccc(C)c2c1[nH]c1nc(SCC(=O)Nc3cccc(F)c3)nnc12
The relative growth recovery of the first is higher: -2.51% for the first, -2.81% for the second.

First: Cc1cnc(Nc2cccc(C3(C(N)=O)CCN(C(=O)C4CCCCC4)CC3)n2)s1
Second: Cc1cnc(Nc2cccc(C(C(=O)N(C)C)C3CCN(C(=O)C4CCCCC4)CC3)n2)s1 (stereo not given)
The relative growth recovery of the first is lower: -18.2% for the first, 1.65% for the second.

Going from `COc1ccccc1OCC(=O)Nc1ccc(S(=O)(=O)Nc2ncccn2)cc1` to `Cc1cc(Cl)ccc1OCC(=O)Nc1ccc(S(=O)(=O)Nc2ncccn2)cc1`, the relative growth recovery falls from 1.59% to -2.19%.

First: Cc1cnc(Nc2cccc(C3CCN(C(=O)C45CC6CC(CC(C6)C4)C5)CC3)n2)s1
Second: Cc1cnc(Nc2cccc(C3CCN(C(=O)CC4CCCCC4)CC3)n2)s1
The relative growth recovery of the first is higher: 1.16% for the first, -13.5% for the second.

Compared with `CCCOc1ccc(C(=O)Nc2ccc(S(=O)(=O)Nc3nc(C)cc(C)n3)cc2)cc1`, `Cc1cc(C)nc(NS(=O)(=O)c2ccc(NC(=O)COc3ccc(Cl)cc3)cc2)n1` is higher in relative growth recovery: -2.85% for the first, 3.77% for the second.

First: Cc1cc(Cl)ccc1OC(C)C(=O)Nc1ccc(S(=O)(=O)Nc2ccccn2)cc1 (stereo not given)
Second: CC(Oc1ccccc1)C(=O)Nc1ccc(S(=O)(=O)Nc2ncccn2)cc1 (stereo not given)
The relative growth recovery of the first is higher: 0.47% for the first, -0.515% for the second.

First: Cc1cc(NS(=O)(=O)c2ccc(NC(=O)CCCOc3ccc(Cl)cc3)cc2)nc(C)n1
Second: Cc1ccc(C(=O)Nc2ccc(S(=O)(=O)Nc3cc(C)nc(C)n3)cc2)cc1
The relative growth recovery of the first is higher: -1.54% for the first, -1.57% for the second.

Going from `Cc1csc(Nc2cccc(C3CCCN3C(=O)CO)n2)n1` (stereo not given) to `Cc1csc(Nc2cccc(C3CCCN3C(=O)CC3CC(C)(C)NC(C)(C)C3)n2)n1` (stereo not given), the relative growth recovery falls from 1.4% to -0.835%.

Going from `CC(=O)NC1(CC(=O)N2CCC(c3cccc(Nc4ncc(C)s4)n3)CC2)CCCCC1` to `Cc1cnc(Nc2cccc(C3CCN(C(=O)C4(NC(=O)CC(C)(C)C)CCCCC4)CC3)n2)s1`, the relative growth recovery falls from -11.7% to -16.1%.

Going from `Cc1ccc(Nc2nc(C3CCCN(CC(N)=O)C3)cs2)nc1` (stereo not given) to `COC(C)(C)C(=O)N1CCCC(c2csc(Nc3ccc(C)cn3)n2)C1` (stereo not given), the relative growth recovery rises from -5.75% to 15.9%.

Compared with `Cc1cc(C)nc(NS(=O)(=O)c2ccc(NC(=S)NC(=O)c3ccc(F)c(F)c3)cc2)n1`, `Cc1cc(C)nc(NS(=O)(=O)c2ccc(NC(=O)c3ccc(Cl)cc3Cl)cc2)n1` is higher in relative growth recovery: -2.13% for the first, -0.215% for the second.

Going from `Cc1cnc(Nc2cccc(C3CN(C(=O)C4CCOC4)CCO3)n2)s1` (stereo not given) to `Cc1cnc(Nc2cccc(C3CN(C(=O)C4CCCCC4)CCO3)n2)s1` (stereo not given), the relative growth recovery falls from -8.06% to -11.7%.

Going from `O=C1CCC(N2C(=O)c3ccc(N4CCC(C(=O)O)CC4)cc3C2=O)C(=O)N1` (stereo not given) to `CN(CCN1CCC(C(=O)O)CC1)c1cccc2c1C(=O)N(C1CCC(=O)NC1=O)C2=O` (stereo not given), the relative growth recovery rises from 1.72% to 5.47%.

Compared with `Cc1cc(C)nc(NS(=O)(=O)c2ccc(NC(=O)c3ccc(S(=O)(=O)N(C)C)cc3)cc2)n1`, `Cc1ccnc(NS(=O)(=O)c2ccc(NC(=O)c3ccc(C)c(C)c3)cc2)n1` is higher in relative growth recovery: -5.78% for the first, 1.75% for the second.

Going from `Cc1ccc(Oc2ccc(N3C(=O)c4ccc(Oc5ccc(N)cc5)cc4C3=O)cc2)cc1C` to `CC(=O)Nc1cccc(Oc2ccc3c(c2)C(=O)N(c2ccc(OC(C)=O)cc2)C3=O)c1`, the relative growth recovery rises from -8.53% to -2.76%.

Going from `CCNc1nc(NCC)nc(NS(=O)(=O)c2ccc(N)cc2)n1` to `CC(C)Nc1nc(NC(C)C)nc(NS(=O)(=O)c2ccc(N)cc2)n1`, the relative growth recovery falls from 3.4% to -1.87%.

Compared with `CC(=O)Nc1ccc(S(=O)(=O)N(C#N)c2nc(C)cc(C)n2)cc1`, `Cc1ccc(C)c(OCC(=O)Nc2ccc(S(=O)(=O)Nc3nc(C)cc(C)n3)cc2)c1` is lower in relative growth recovery: 4.26% for the first, -2.19% for the second.

Going from `Cc1cnc(Nc2cccc(C3CN(C(=O)CC4CCCCC4)CCO3)n2)s1` (stereo not given) to `COc1ccc(CCC(=O)N2CCOC(c3cccc(Nc4ncc(C)s4)n3)C2)cc1` (stereo not given), the relative growth recovery rises from -11.7% to 15.7%.

Compared with `O=C(Nc1ccc(S(=O)(=O)Nc2ncccn2)cc1)c1ccc([N+](=O)[O-])cc1`, `O=C(Nc1ccc(S(=O)(=O)Nc2ncccn2)cc1)c1ccc2c(c1)OCO2` is lower in relative growth recovery: -0.33% for the first, -3.11% for the second.

Compared with `COc1ccc(OCCCC(=O)Nc2ccc(S(=O)(=O)Nc3ncccn3)cc2)cc1`, `COc1ccc(C(=O)Nc2ccc(S(=O)(=O)Nc3ncccn3)cc2)c(OC)c1` is higher in relative growth recovery: -3.56% for the first, -1.31% for the second.

First: CCC(Oc1ccccc1)C(=O)Nc1ccc(S(=O)(=O)Nc2ncccn2)cc1 (stereo not given)
Second: CCC(Oc1ccccc1)C(=O)Nc1ccc(S(=O)(=O)Nc2nc(C)cc(C)n2)cc1 (stereo not given)
The relative growth recovery of the first is higher: 78.9% for the first, -3.29% for the second.

Going from `Cc1cc(C)nc(NS(=O)(=O)c2ccc(NC(=O)c3oc4ccccc4c3C)cc2)n1` to `CCc1ccccc1OCC(=O)Nc1ccc(S(=O)(=O)Nc2nc(C)cc(C)n2)cc1`, the relative growth recovery falls from -2.64% to -4.88%.

First: Cc1cnc(Nc2cccc(C3CCN(C(=O)CCn4ncc5ccccc54)CC3)n2)s1
Second: CCCN1CC(C(=O)N2CCC(c3cccc(Nc4ncc(C)s4)n3)CC2)CC1=O (stereo not given)
The relative growth recovery of the first is higher: -1.66% for the first, -5.35% for the second.

Going from `COc1cc(NS(=O)(=O)c2ccc(NC(=O)c3ccccc3C)cc2)nc(OC)n1` to `COc1cc(NS(=O)(=O)c2ccc(NC(=O)c3ccccc3C(=O)O)cc2)nc(OC)n1`, the relative growth recovery falls from -0.335% to -4.23%.

First: COc1ccc(C(=O)Nc2ccc(S(=O)(=O)Nc3cc(OC)nc(OC)n3)cc2)c(OC)c1
Second: COc1cc(NS(=O)(=O)c2ccc(NC(=O)/C=C/c3ccco3)cc2)nc(OC)n1
The relative growth recovery of the first is higher: 3.94% for the first, 1.19% for the second.

Going from `CCOc1cc(C(=O)Nc2ccc(S(=O)(=O)Nc3ncccn3)cc2)cc(OCC)c1OCC` to `Cc1cc(OCC(=O)Nc2ccc(S(=O)(=O)Nc3ncccn3)cc2)ccc1Cl`, the relative growth recovery falls from 0.09% to -0.26%.

Compared with `Cc1cnc(Nc2cccc(C3CN(C(=O)CN(C(=O)CC(C)C)c4ccccc4)CCO3)n2)s1` (stereo not given), `COc1cccc(CCC(=O)N2CCOC(c3cccc(Nc4ncc(C)s4)n3)C2)c1` (stereo not given) is higher in relative growth recovery: 1.34% for the first, 15.8% for the second.

First: COc1ccc(CCC(=O)N2CCOC(c3cccc(Nc4nc(C)cs4)n3)C2)cc1 (stereo not given)
Second: Cc1csc(Nc2cccc(C3CN(C(=O)CCCc4ccc(F)cc4)CCO3)n2)n1 (stereo not given)
The relative growth recovery of the first is higher: 32.4% for the first, 25.2% for the second.

Going from `Cc1csc(Nc2cccc(C3CN(C(=O)CCc4nc(C)no4)CCO3)n2)n1` (stereo not given) to `Cc1csc(Nc2cccc(C3CCN(C(=O)Cn4nc(C)cc4C)CC3)n2)n1`, the relative growth recovery rises from 5.6% to 16.9%.

First: O=[N+]([O-])c1ccc(S(=O)(=O)Nc2ccc(Cl)cn2)cc1
Second: O=[N+]([O-])c1ccc(S(=O)(=O)Nc2nc3ccccc3nc2Nc2ccccc2)cc1
The relative growth recovery of the first is lower: -4.66% for the first, 8.16% for the second.

First: CC(C)N(C(=O)CN1CCOC(c2cccc(Nc3nccs3)n2)C1)C1CCCCC1 (stereo not given)
Second: CCCCc1cnc(Nc2cccc(C3CCN(C(=O)[C@@H]4CCCCN4)CC3)n2)s1
The relative growth recovery of the first is higher: -2.24% for the first, -11.4% for the second.

First: Cc1cnc(Nc2cccc(C(C(=O)N(C)C)C3CCN(C(=O)[C@H](CC(C)C)NC(=O)OC(C)(C)C)CC3)n2)s1 (stereo not given in full)
Second: CC(=O)N1CCC(Cc2cccc(Nc3nc(C)cs3)n2)CC1
The relative growth recovery of the first is lower: 3.71% for the first, 10.6% for the second.

Compared with `Cc1nc(Nc2cccc(C3CCCN3C(=O)CCCN3C(=O)CNC3=O)n2)sc1C` (stereo not given), `Cc1ccc(Nc2nc(C3CCCN3C(=O)/C=C/c3csc(C)n3)cs2)nc1` (stereo not given) is lower in relative growth recovery: 3.93% for the first, 0.31% for the second.

Going from `Cc1ccc(/C=C/C(=O)Nc2ccc(S(=O)(=O)Nc3ncccn3)cc2)cc1` to `COc1ccc(Cl)cc1C(=O)Nc1ccc(S(=O)(=O)Nc2nccc(C)n2)cc1`, the relative growth recovery rises from -2.17% to -1.7%.

First: NCC(=O)N1CCC(c2cccc(Nc3ncc(Br)s3)n2)CC1
Second: CC(=O)N1CCCC(c2csc(Nc3ccccn3)n2)C1 (stereo not given)
The relative growth recovery of the first is lower: -17.1% for the first, -1.67% for the second.

Compared with `Cc1nc(/C=C/C(=O)N2CCC(c3cc4ccccc4c(Nc4nccs4)n3)CC2)cs1`, `Cn1nccc1/C=C/C(=O)N1CCC(c2cc3ccccc3c(Nc3nccs3)n2)CC1` is higher in relative growth recovery: -17.8% for the first, -16.9% for the second.

First: Cc1nn(C)c(C)c1/C=C/C(=O)N1CCC(c2cc3ccccc3c(Nc3nccs3)n2)CC1
Second: Cn1nccc1/C=C/C(=O)N1CCCC(c2cc3ccccc3c(Nc3nccs3)n2)C1 (stereo not given)
The relative growth recovery of the first is higher: 51.1% for the first, -10.2% for the second.

Compared with `Nc1ccc(Oc2ccc3c(c2)C(=O)N(CCO)C3=O)cc1`, `COc1ccc2[nH]c(SCC(=O)Nc3ncccn3)nc2c1` is lower in relative growth recovery: 2.76% for the first, 1.53% for the second.

Going from `Cn1nccc1/C=C/C(=O)N1CCCC(c2csc(Nc3ccccn3)n2)C1` (stereo not given) to `Cn1nccc1/C=C/C(=O)N1CCCC1c1csc(Nc2ccccn2)n1` (stereo not given), the relative growth recovery falls from 40.9% to 2.75%.

First: O=C(/C=C/c1ccco1)N1CCCC(c2csc(Nc3ccccn3)n2)C1 (stereo not given)
Second: O=C(/C=C/c1ccccc1)N1CCCC(c2csc(Nc3ccccn3)n2)C1 (stereo not given)
The relative growth recovery of the first is lower: 18.9% for the first, 31.2% for the second.

First: Cc1ccc(Nc2nc(C3CCCN(C(=O)/C=C/c4csc(C)n4)C3)cs2)nc1 (stereo not given)
Second: Cc1cc(C)nc(NS(=O)(=O)c2ccc(NC(=O)CSc3nc4c(cc3C#N)CCCCC4)cc2)n1
The relative growth recovery of the first is higher: 31.5% for the first, -5.67% for the second.

For `O=C1CCC(N2C(=O)c3cc(F)c(N4CCC(Cn5cc(C(=O)O)cn5)CC4)cc3C2=O)C(=O)N1` (stereo not given), the relative growth recovery was -2%.
